Results as given in PubChem BioAssay (Tox21).
Where “and” joins values, the source holds several entries; their conditions need not be identical. Equal entries are not always repeated. Where a structure was tested more than once in an assay, its records may differ in their call. Calls of active or inactive are those of the source. Unless noted, calls follow the shape of the dose curve; as a rule, active = well fitted curve in the direction sought with a large enough effect in the repeat runs; inconclusive = weak or mixed curves; inactive = no such curve, though single readings can be large; an effect the other way counts as inactive or inconclusive.

Key:
[1] = qHTS assay to identify small molecule antagonists of the glucocorticoid receptor (GR) signaling pathway - cell viability counter screen (AID 720693); also: nearly all actives have a fitted effect of over 55% in size; also: potency is read from the fitted curve at half-maximal effect
[2] = qHTS assay for identifying genotoxic compounds that show differential cytotoxicity against isogenic chicken DT40 cell lines with known DNA damage response pathways - wild type cell line (AID 743012); also: nearly all actives have a fitted effect of over 60% in size; also: potency is read from the fitted curve at half-maximal effect
Summary of the method: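 Cytotoxicity in repair-proficient parental chicken DT40 cells serves as the comparator for Rad54/Ku70- and Rev3-deficient lines. Cells were exposed to compounds for 40 h at 37 C/5% CO2, and ATP-based luminescence (CellTiter-Glo) measured viability.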

[3] = qHTS assay for identifying genotoxic compounds that show differential cytotoxicity against isogenic chicken DT40 cell lines with known DNA damage response pathways - Rad54/Ku70 mutant cell line (AID 743015); also: nearly all actives have a fitted effect of over 60% in size; also: potency is read from the fitted curve at half-maximal effect
[4] = qHTS assay to identify small molecule antagonists of the androgen receptor (AR) signaling pathway - cell viability counter screen (AID 743033; also: nearly all actives have a fitted effect of over 45% in size; also: potency is read from the fitted curve at half-maximal effect)
[5] = target: Androgen receptor (Homo sapiens) (UniProt P10275); assay: qHTS assay to identify small molecule antagonists of the androgen receptor (AR) signaling pathway (AID 743035; active = well fitted inhibition curve with a large enough effect in the signal ratio in the repeat runs, not every such curve was filed as active; inconclusive = weak or mixed curves, or effect the other way; inactive = no such curve, though single readings can be large or run the other way; the % refers to the signal ratio)
Sequence of Androgen receptor (Homo sapiens) (P10275 whole entry, looked up): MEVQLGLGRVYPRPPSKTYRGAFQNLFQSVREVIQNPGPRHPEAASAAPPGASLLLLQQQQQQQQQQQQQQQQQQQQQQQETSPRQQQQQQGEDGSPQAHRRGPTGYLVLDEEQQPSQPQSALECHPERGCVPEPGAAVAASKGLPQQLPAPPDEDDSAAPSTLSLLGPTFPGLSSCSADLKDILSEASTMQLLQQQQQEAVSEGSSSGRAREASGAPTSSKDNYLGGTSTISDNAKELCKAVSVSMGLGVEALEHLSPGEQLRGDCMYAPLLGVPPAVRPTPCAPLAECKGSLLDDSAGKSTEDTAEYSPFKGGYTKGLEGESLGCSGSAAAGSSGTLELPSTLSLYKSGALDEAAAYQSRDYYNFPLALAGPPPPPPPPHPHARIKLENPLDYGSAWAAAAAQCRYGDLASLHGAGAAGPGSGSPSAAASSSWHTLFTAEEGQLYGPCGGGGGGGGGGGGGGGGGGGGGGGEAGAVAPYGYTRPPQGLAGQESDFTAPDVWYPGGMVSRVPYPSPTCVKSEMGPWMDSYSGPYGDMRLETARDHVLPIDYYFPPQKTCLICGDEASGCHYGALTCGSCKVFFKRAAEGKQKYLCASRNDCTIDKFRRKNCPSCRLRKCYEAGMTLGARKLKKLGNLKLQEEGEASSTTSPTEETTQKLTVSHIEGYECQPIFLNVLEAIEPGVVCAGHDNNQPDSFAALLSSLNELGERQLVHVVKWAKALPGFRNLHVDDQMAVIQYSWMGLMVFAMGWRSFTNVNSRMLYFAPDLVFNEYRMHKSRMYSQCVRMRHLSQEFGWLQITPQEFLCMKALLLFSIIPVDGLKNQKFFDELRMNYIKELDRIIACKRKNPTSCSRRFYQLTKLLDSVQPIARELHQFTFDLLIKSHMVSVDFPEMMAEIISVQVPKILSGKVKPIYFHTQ
Summary of the method: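 Steps: seed AR-UAS-bla GripTite HEK293 cells, incubate 4 h at 37C; pin in test compound, then add agonist R1881; incubate 16 h at 37C; add LiveBLAzer B/G FRET substrate, 2 h at room temperature; read fluorescence.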

[6] = target: Androgen receptor (Homo sapiens) (UniProt P10275); assay: qHTS assay to identify small molecule agonists of the androgen receptor (AR) signaling pathway (AID 743036; active = well fitted activation curve with a large enough effect in the signal ratio in the repeat runs, with a control signal flat, not every such curve was filed as active; inconclusive = weak or mixed curves, or effect the other way; inactive = no such curve, though single readings can be large or run the other way; the % refers to the signal ratio)
Summary of the method: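 Fluorescence from a beta-lactamase FRET substrate served as read-out in AR-UAS-bla GripTite HEK293 cells. Cells were treated with DMSO-dissolved compounds for 16 h at 37C, then with LiveBLAzer B/G substrate for 2 h at room temperature.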

[7] = target: Androgen receptor (Homo sapiens) (UniProt P10275); assay: qHTS assay to identify small molecule agonists of the androgen receptor (AR) signaling pathway using the MDA cell line (AID 743040; also: nearly all actives have a fitted effect of over 20% in size); conditions: MDA-kb2 AR-luc cells, MMTV luciferase, 16 h, stronger effect = higher value
Summary of the method: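 Luciferase agonist assay: 16 h compound exposure at 37C without CO2 in MDA-kb2 AR-luc cells, whose MMTV promoter responds to both AR and GR. Luminescence measured after 30 min room-temperature incubation with ONE-Glo.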

[8] = qHTS assay to identify small molecule antagonists of the androgen receptor (AR) signaling pathway using the MDA cell line - cell viability counter screen (AID 743041; also: nearly all actives have a fitted effect of over 45% in size)
Summary of the method: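 Viability read by CellTiter-Fluor fluorescence in the same wells as the antagonist screen, added after 15.5 h of a 16 h, 37C exposure. Human breast carcinoma MDA-kb2 AR-luc cells, compounds co-dosed with agonist R1881.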

[9] = qHTS assay to identify small molecule antagonists of the thyroid receptor (TR) signaling pathway - cell viability counter screen (AID 743064); also: nearly all actives have a fitted effect of over 50% in size; also: potency is read from the fitted curve at half-maximal effect
Summary of the method: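 Fluorescence from CellTiter-Fluor, added after 23.5 h exposure at 37 °C, reported viability of GH3.TRE-Luc cells co-treated with compound and 1 nM T3. Measured in the same wells as the luciferase TR readout.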

[10] = system: thyroid hormone receptor (rat, GH3 cells); assay: qHTS assay to identify small molecule agonists of the thyroid receptor (TR) signaling pathway (AID 743066; calls by dose curve)
[11] = qHTS assay to identify small molecule antagonists of the estrogen receptor alpha (ER-alpha) signaling pathway - cell viability counter screen (AID 743074; calls by dose curve;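 also: HEK293 cells carrying ER-alpha-UAS-bla reporter stimulated with 17beta-estradiol; nearly all actives have a fitted effect of over 45% in size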)
[12] = qHTS assay to identify small molecule antagonists of the estrogen receptor alpha (ER-alpha) signaling pathway using the BG1 cell line - cell viability counter screen (AID 743081);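 also: compound given together with 17beta-estradiol as the ER stimulus; nearly all actives have a fitted effect of over 45% in size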
Aromatase (Homo sapiens) = Aromatase (Homo sapiens) (UniProt P11511); assay: qHTS assay to identify aromatase inhibitors (AID 743083); also: nearly all actives have a fitted effect of over 55% in size; also: potency is read from the fitted curve at half-maximal effect
Sequence of Aromatase (Homo sapiens) (P11511 whole entry, looked up): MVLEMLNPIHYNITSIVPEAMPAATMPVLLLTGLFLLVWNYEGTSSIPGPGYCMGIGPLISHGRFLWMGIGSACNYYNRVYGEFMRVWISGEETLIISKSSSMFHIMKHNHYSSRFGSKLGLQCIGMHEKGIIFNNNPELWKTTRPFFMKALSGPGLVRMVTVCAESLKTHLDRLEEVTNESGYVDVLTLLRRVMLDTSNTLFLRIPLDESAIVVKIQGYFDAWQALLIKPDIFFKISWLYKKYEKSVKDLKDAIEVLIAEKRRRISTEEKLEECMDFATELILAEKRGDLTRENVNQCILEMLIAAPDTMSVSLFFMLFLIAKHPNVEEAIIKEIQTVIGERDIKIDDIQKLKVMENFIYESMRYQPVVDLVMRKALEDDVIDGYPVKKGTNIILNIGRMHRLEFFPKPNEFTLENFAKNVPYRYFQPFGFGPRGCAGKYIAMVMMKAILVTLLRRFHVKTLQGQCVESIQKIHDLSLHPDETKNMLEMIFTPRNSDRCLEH

[13] = qHTS assay to identify aromatase inhibitors - cell viability counter screen (AID 743084);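 also: cells stimulated with testosterone during compound exposure; nearly all actives have a fitted effect of over 55% in size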; also: potency is read from the fitted curve at half-maximal effect
[14] = target: Estrogen receptor (Homo sapiens) (UniProt P03372); assay: qHTS assay to identify small molecule antagonists of the estrogen receptor alpha (ER-alpha) signaling pathway (AID 743069; active = well fitted curve in the direction sought with a large enough effect in the signal ratio in the repeat runs, not every such curve was filed as active; inconclusive = weak or mixed curves, or effect the other way; inactive = no such curve, though single readings can be large or run the other way; the % refers to the signal ratio; also: potency is read from the fitted curve at half-maximal effect)
Sequence of Estrogen receptor (Homo sapiens) (P03372 whole entry, looked up): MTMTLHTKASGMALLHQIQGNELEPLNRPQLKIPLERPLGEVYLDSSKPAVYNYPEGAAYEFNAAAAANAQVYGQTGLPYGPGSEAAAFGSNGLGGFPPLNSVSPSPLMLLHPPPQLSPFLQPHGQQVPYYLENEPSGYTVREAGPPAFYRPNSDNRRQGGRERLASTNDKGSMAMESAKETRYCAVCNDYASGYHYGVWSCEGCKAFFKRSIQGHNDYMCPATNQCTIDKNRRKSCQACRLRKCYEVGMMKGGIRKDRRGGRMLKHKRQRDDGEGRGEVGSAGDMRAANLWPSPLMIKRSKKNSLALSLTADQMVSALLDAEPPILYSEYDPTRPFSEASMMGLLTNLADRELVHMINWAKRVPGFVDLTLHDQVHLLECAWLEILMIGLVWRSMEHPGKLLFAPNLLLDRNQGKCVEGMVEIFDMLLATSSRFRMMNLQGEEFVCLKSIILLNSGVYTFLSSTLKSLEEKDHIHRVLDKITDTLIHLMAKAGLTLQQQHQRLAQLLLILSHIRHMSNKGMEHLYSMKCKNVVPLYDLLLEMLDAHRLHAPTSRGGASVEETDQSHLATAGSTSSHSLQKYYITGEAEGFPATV
Summary of the method: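 Antagonist mode: compounds in DMSO were co-added with 17beta-estradiol to ER-alpha-bla HEK293 cells (2% charcoal-stripped serum) and left 18 h at 37C. Reporter inhibition was measured as FRET fluorescence after 2 h LiveBLAzer substrate at room temperature.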

[15] = target: Estrogen receptor (Homo sapiens) (UniProt P03372); assay: qHTS assay to identify small molecule agonists of the estrogen receptor alpha (ER-alpha) signaling pathway (AID 743075; calls by dose curve;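 also: HEK293 GripTite cells with ER-alpha and UAS-driven beta-lactamase reporter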; also: potency is read from the fitted curve at half-maximal effect)
[16] = target: Estrogen receptor (Homo sapiens) (UniProt P03372); assay: qHTS assay to identify small molecule agonists of the estrogen receptor alpha (ER-alpha) signaling pathway using the BG1 cell line (AID 743079); also: nearly all actives have a fitted effect of over 20% in size; also: potency is read from the fitted curve at half-maximal effect
[17] = qHTS assay to identify small molecule antagonists of the estrogen receptor alpha (ER-alpha) signaling pathway using the BG1 cell line (AID 743080; calls by dose curve;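 also: BG1 cells stimulated with 17beta-estradiol alongside compound; nearly all actives have a fitted effect of over 25% in size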; also: potency is read from the fitted curve at half-maximal effect)
Summary of the method: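 Readout is ONE-Glo luminescence, taken 30 min at room temperature after reagent addition, preceded by a CellTiter-Fluor viability read; BG1-Luc-4E2 cells had received compound and 17beta-estradiol for 21.5 h at 37 C.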

[18] = qHTS assay for identifying genotoxic compounds that show differential cytotoxicity against isogenic chicken DT40 cell lines with known DNA damage response pathways - Rev3 mutant cell line (AID 743014); also: nearly all actives have a fitted effect of over 55% in size; also: potency is read from the fitted curve at half-maximal effect
[19] = qHTS assay to identify small molecule antagonists of the thyroid receptor (TR) signaling pathway (AID 743065); also: nearly all actives have a fitted effect of over 55% in size; also: potency is read from the fitted curve at half-maximal effect
Summary of the method: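 Antagonism measured as loss of luciferase signal in GH3 cells stably carrying a TRE-luciferase reporter, co-treated with compound and T3 (1 nM final) for 23.5 h at 37 C. Viability was read in the same well by CellTiter-Fluor.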

[20] = activity change: at 70.3 µM (top of the series)
% is scaled to controls: 0 for no effect and ±100 for the full control effect.

CC(C)(OOC(C)(C)c1ccccc1)c1ccccc1
inactive and 54.5 µM (active): Potency [2]
active: Potency [3] 30.6 µM | Potency [9] 42.7 µM
inactive: Potency [1] | Potency [4] | Potency [5] | Potency [6] | Potency [7, 20] | Potency [8] | Potency [10] | Potency [11] | Potency [12] | Potency (Aromatase (Homo sapiens)) | Potency [13]

CC(C)C(=O)OCC(C)(C)C(OC(=O)C(C)C)C(C)C (configuration not stated)
active: Potency [15] 6.92 µM [inconclusive] | Potency [16] 12.2 µM
inactive: Potency [1] | Potency [4] | Potency [8] | Potency [9] | Potency [10] | Potency [14] | Potency [11] | Potency [17] | Potency [12] | Potency (Aromatase (Homo sapiens)) | Potency [13]

Nc1ccc(-c2ccc(N)c(N)c2)cc1N
6.09 µM (active) and inactive: Potency (Aromatase (Homo sapiens))
inactive: Potency [1] | Potency [4] | Potency [11] | Potency [12]
active: Potency [2] 60.9 µM and 9.69 µM | Potency [18] 60.9 µM and 12.2 µM | Potency [3] 68.4 µM and 12.2 µM
54.3 µM (active) and inactive: Potency [13]

Nc1c(Cl)cc([N+](=O)[O-])cc1Cl
inactive: Potency [1] | Potency [6] | Potency [7, 20] | Potency [8] | Potency [9] | Potency [19] | Potency [10] | Potency [14] | Potency [11] | Potency [15] | Potency [16] | Potency [17] | Potency [12] | Potency (Aromatase (Homo sapiens)) | Potency [13]
inactive and 61.1 µM (active): Potency [18] | Potency [3]

CNC(=O)Oc1cccc2c1OC(C)(C)O2
inactive: Potency [1] | Potency [2] | Potency [18] | Potency [3] | Potency [4] | Potency [8] | Potency [9] | Potency [11] | Potency [15] | Potency [16] | Potency [17] | Potency [12] | Potency (Aromatase (Homo sapiens)) | Potency [13]

N#Cc1cc(Br)c(O)c(Br)c1
active: activity change [7, 20] -6.84% | Potency [17] 68.5 µM and 52.5 µM
inactive: Potency [1] | activity change ([7]; at 70.3 µM (top of the series)) -3.58% | Potency [8] | Potency [9] | Potency [10] | Potency [14] | Potency [11] | Potency [15] | Potency [12] | Potency (Aromatase (Homo sapiens)) | Potency [13]

Nc1ccc(Cl)cc1N
inactive: Potency [8] | Potency [10] | Potency [11] | Potency [12] | Potency (Aromatase (Homo sapiens)) | Potency [13]
active: Potency [3] 42.3 µM | Potency [9] 42 µM

c1ccc(-c2cccc(-c3ccccc3)c2)cc1
inactive: Potency [1] | Potency [4] | Potency [8] | Potency [9] | Potency [10] | Potency [14] | Potency [11] | Potency [15] | Potency [12] | Potency (Aromatase (Homo sapiens)) | Potency [13]
active: Potency [16] 21.9 µM and 10.9 µM

CC(C)(c1cc(Cl)c(O)c(Cl)c1)c1cc(Cl)c(O)c(Cl)c1
inactive and 61.1 µM (active): Potency [9]
inactive: Potency [1] | Potency [2] | Potency [18] | Potency [3] | Potency [8] | Potency [12] | Potency (Aromatase (Homo sapiens)) | Potency [13]
active: Potency [19] 21.7 µM and 48.6 µM

C[C@]12CCC(=O)C[C@@H]1CC[C@@H]1[C@@H]2CC[C@]2(C)[C@@H](O)CC[C@@H]12
26.6 µM (active) and inactive: Potency [2]
inactive: Potency [3] | Potency [4] | Potency [8] | Potency [9] | Potency [10] | Potency [11] | Potency [12] | Potency (Aromatase (Homo sapiens)) | Potency [13]

CCC(CC)Nc1c([N+](=O)[O-])cc(C)c(C)c1[N+](=O)[O-]
inactive and 54.4 µM (active): Potency [3]
inactive: Potency [1] | Potency [18] | Potency [4] | Potency [8] | Potency [10] | Potency [11] | Potency [12] | Potency [13]

CC1(C)C(C=C(Cl)Cl)C1C(=O)OC(C#N)c1cccc(Oc2ccccc2)c1 (configuration not stated)
active: Potency [3] 61.1 µM
inactive: Potency [1] | Potency [18] | Potency [4] | Potency [8] | Potency [9] | Potency [10] | Potency [14] | Potency [11] | Potency [15] | Potency [16] | Potency [17] | Potency [12] | Potency (Aromatase (Homo sapiens)) | Potency [13]

O=c1oc2ccccc2c(O)c1C(CC(O)c1ccc(-c2ccc(Br)cc2)cc1)c1ccccc1 (configuration not stated)
inactive: Potency [2] | Potency [18] | Potency [4] | Potency [8] | Potency [10] | Potency [11] | Potency [15] | Potency [16] | Potency [17] | Potency [12] | Potency (Aromatase (Homo sapiens)) | Potency [13]
active: Potency [1] 23.9 µM and 46.3 µM | Potency [19] 29.8 µM and 57.9 µM

N[C@@H](Cc1ccc(N(CCCl)CCCl)cc1)C(=O)O
active: Potency [2] 944 nM and 8.28 µM | Potency [18] 75 nM and 117 nM | Potency [3] 2.37 µM and 8.28 µM | Potency [9] 10.6 µM and 26.2 µM
inactive: Potency [1] | Potency [4] | Potency [8] | Potency [12]

C[C@]12CCC(=O)C(O)=C1CC[C@@H]1[C@@H]2CC[C@]2(C)C(=O)CC[C@@H]12
active: Potency [2] 29.8 µM and 26.6 µM | Potency [3] 29.8 µM and 26.6 µM | Potency [15] 23.9 µM [activator] and 21.3 µM [activator] and 34.7 µM [activator] | Potency [16] 11.9 µM and 5.96 µM and 5.45 µM | Potency (Aromatase (Homo sapiens)) 75 nM and 53.1 nM and 27.3 nM
inactive: Potency [1] | Potency [4] | Potency [8] | Potency [9] | Potency [10] | Potency [11] | Potency [17] | Potency [12] | Potency [13]

Oc1c(Cl)c(Cl)c(Cl)c(Cl)c1Cl
inactive: Potency [18] | Potency [8] | Potency [10] | Potency [15] | Potency [12] | Potency (Aromatase (Homo sapiens)) | Potency [13]
active: Potency [4] 21.4 µM | Potency [9] 26.8 µM | Potency [19] 8.46 µM and 27.2 µM | Potency [14] 8.54 µM [inconclusive] | Potency [17] 59.9 µM and 27.2 µM
